Compound activity deposited in PubChem BioAssay by National Center for Advancing Translational Sciences (NCATS).
Most compounds without a hit are left out; they make up all but 2.1% or so of the library.
TDP-43 yeast inh: qHTS of TDP-43 Inhibitors | TDP-43 expressing yeast growth rescue, BacTiter-Glo, 24 h | Potency, µM (doses to about 46.1 µM), actives largely listed as activators | actives 1.8% (n = 410,000); note: nearly all actives have a fitted effect of over 50% in size
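Growth rescue of TDP-43-toxic yeast measured as ATP luminescence (BacTiter-Glo). Cells grown to mid-log in raffinose, induced in galactose at OD600=0.02, exposed to compound 24 hr at 30 deg C.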
aSyn yeast inh: qHTS of alpha-syn Inhibitors; Yeast expressing alpha-synuclein, growth rescue, BacTiter-Glo, 24 h; Potency, µM (series often up to 46.1 µM), most hits filed as activators; actives 0.14% (n = 370,000); note: nearly all actives have a fitted effect of over 65% in size
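Galactose-induced alpha-syn yeast (OD600=0.02, raffinose-pregrown) + pinned cpd, 24 hr, 30 deg C; growth by BacTiter-Glo luminescence. Growth restoration scores as activation.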
FUS suppressor: qHTS for Suppressors of FUS Proteinopathy: Primary screen using FUS-linked yeast assay; S. cerevisiae FUS-expressing, growth rescue, OD600, 24 h; Potency, µM (highest dose often 76.6 µM), hits mostly activators; actives 0.24% (n = 390,000); AID 1347120, 2019; note: nearly all actives have a fitted effect of over 55% in size
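Toxicity suppression screen in FUS-yeast. Cells induced with 2% galactose, starting OD 0.005, treated 24hr at 30C with compounds at multiple final concentrations; growth by OD600.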
Abeta rescue: qHTS for compounds that reverse cellular toxicity of Amyloid beta (A-beta) peptide in yeast: Primary Screen; actives 0.063% (n = 410,000); yeast expressing A-beta42, growth rescue, OD600, 48 h; response scale: 0% DMSO, 100% iron-clioquinol control; Potency, µM (doses to about 46.1 µM), actives largely listed as activators; note: nearly all actives have a fitted effect of over 55% in size
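Yeast A-beta toxicity model in growth medium with pinned compounds, 48 h at 30 C; growth read as absorbance at 600 nm. Normalized to FeCl3/clioquinol equimolar mix (positive) and DMSO (negative).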
A number is an active result; n = inactive; u = inconclusive; x = not tested or not shown; ! = not active in a repeat. Calls come from the whole dose curve; as a rule, active = well fitted curve in the direction sought with a large enough effect; inconclusive = small, poorly fitted or top-dose-only effect, or another doubt; inactive = no such curve, though single readings can be large; an effect the other way counts as inactive or inconclusive.

SMILES	TDP-43 yeast inh	aSyn yeast inh	FUS suppressor	Abeta rescue
Cc1ccc(Cc2c(-c3cccc(Cl)c3)nc3ccc(Cl)cn23)cc1	16µM	n	n	n
Cc1cccc(C)c1OCC(=O)NCC1COc2ccccc2O1 (configuration not stated)	16µM	n	n	n
COc1cccc(C(=O)NC2CCN(C(=O)N3c4ccccc4Sc4ccccc43)CC2)c1	u	n	u	n
C(=N\n1cnnc1)/c1ccc(OCc2cccc3ccccc23)cc1	13µM	n	n	n
O=C(Cc1ccccc1)N(Cc1cccnc1)c1nc2c(Cl)cccc2s1	20µM	x	n	n
CC(C)(C)c1ccc2c(c1)OC(C(=O)N/N=C\c1ccccn1)CO2 (configuration not stated)	u	14.1µM	x	u
O=C1c2ccccc2NC(c2ccc(Cl)cc2Cl)N1Cc1ccccc1 (configuration not stated)	n	n	n	n
Cc1ccc2ccc(C(Nc3ccccc3)c3ccc(Cl)cc3)c(O)c2n1 (configuration not stated)	5.62µM	u	n	15.8µM
O=C(/C=C/c1c(Cl)cccc1Cl)N1CCN(c2ncccn2)CC1	11µM	u	n	n
O=[N+]([O-])c1nn(-c2cccc(Cl)c2)n(O)c1=NCc1cccnc1	11µM	n	x	n
COC(=O)c1cccc(NC(=S)Nc2cccc(Cl)c2Cl)c1	18µM	n	n	n
CCOC(=O)c1cnc2ccc(OCC)cc2c1N1CCN(c2ccccc2F)CC1	16µM	x	u	n
O=C(Nc1cccc(Br)c1)c1ccccc1-c1ccccc1	16µM	n	n	u
CCOCc1nnc(NS(C)(=O)=O)s1	n	n	n	n
COC(=O)CSc1nnc(-c2ccco2)o1	n	n	n	n
CC1=CC2=NC(=O)/C(=C\c3cccn3CCOc3cc(C)ccc3C)C(=N)N2O1	16µM	n	n	n
Cc1c(C(=S)Nc2ccccc2)cnn1-c1ccccc1	16µM	n	x	n
Cc1cccc(NS(=O)(=O)c2c(C)nc3scc(C)n3c2=O)c1	16µM	u	n	n
O=c1oc2ccccc2c(Nc2cc3ccccc3cc2O)c1[N+](=O)[O-]	n	n	u	n
CCOc1cc(/C=C(\C#N)C(=O)NCC2CCCO2)ccc1O (configuration not stated)	n	n	n	n
OCCCCC#Cc1c(-c2ccsc2)sc2ccccc12	14.1µM	n	n	n
CCCCN(C)C(=O)c1cc2cc3ccc(OC)cc3nc2s1	17.8µM	n	n	n
Cc1ccc(NC(=O)COc2cccc3c2OC(C)(C)C3)c(O)c1	11µM	n	x	n
O=c1cc(C(O)C[N+](=O)[O-])occ1OCc1ccccc1 (configuration not stated)	n	n	32µM	n
COc1ccccc1N1N=C(c2ccc([N+](=O)[O-])cc2)CC1c1ccccc1 (configuration not stated)	x	n	n	n
SMILES	TDP-43 yeast inh	aSyn yeast inh	FUS suppressor	Abeta rescue
Nc1nn(-c2ccccc2)c(N)c1N=Nc1ccc2c(c1)OCO2	18µM	n	n	n
O=C(O)c1ccc(N/N=C/C=C/c2ccccc2)cc1	3.5µM	n	n	n
O=C(c1cc(-c2ccncc2)nc2ccccc12)N1CCN(c2ccccc2O)CC1	n	n	18µM	n
COc1ccccc1NC(=O)CSc1nnc(-c2cccc(Cl)c2)o1	18µM	x	n	n
CCOCCCNC(=S)N1CCN(c2nc(-c3ccc(F)cc3)cs2)CC1	25µM	n	n	u
O=C1C=Cc2cccc3ccc(O)c1c23	n	35.5µM	n	n
Cc1ccc(OCC(=O)N2CCN(c3nnc(-c4ccc(C)cc4)c4ccccc34)CC2)cc1	u	n	u	n
CCCCCCCCN1C(=O)[C@H](CC(=O)N2CCOCC2)C[C@@]2(C(=O)OCC)CCCC=C12	n	n	11µM	n
Cn1c(C=O)c(-c2ccc3cc[nH]c3c2)c2ccccc21	n	n	u	n
Cc1ccc(C)n1-c1c(C(=O)NCCC(C)C)sc2ncccc12	u	x	n	n
COc1ccccc1NS(=O)(=O)c1ccc(OC)c(OC)c1	n	n	n	n
CCOC(=O)c1cc(OC(=O)c2ccc(OC)cc2)n(-c2ccccc2)n1	18µM	n	n	n
N/C(=N\OC(=O)c1ccco1)c1cccc(Br)c1	11µM	n	n	n
Brc1ccc(C2Nc3cccc4cccc(c34)N2)s1	n	n	x	n
COc1ccc(Nc2nc3cc(-c4ccsc4)sc3c(=O)n2C)cc1OC	u	n	28µM	n
CC(=O)c1ccc(NC(=O)c2c(C)nn(-c3ccccc3)c2Cl)cc1	11µM	n	n	n
CN(/N=C/c1ccccc1Cl)c1ncc(Cl)cc1C(F)(F)F	n	n	n	n
Cc1cc(C(=O)CSc2cccc[n+]2[O-])c(C)n1-c1ccccc1	u	u	n	n
COc1ccccc1N1CCN(CCN(C(=O)c2ccc(F)cc2)c2ccccn2)CC1	n	14µM!	n	n
COc1ccc(CN(C)C(=O)CNC(=O)c2ccc3ccccc3c2)c(OC)c1	n	n	n	n
O=C(Cc1ccc(Cl)cc1Cl)OCC(=O)c1ccc[nH]1	18µM	n	n	n
CNC(=S)Nc1ccc(Br)cc1	n	n	n	n
CCCCc1ccc(NC(=O)c2ccc(=O)n(Cc3cccc(C)c3)c2)cc1	n	n	n	n
N#Cc1cnn2c(-c3ccccc3)ccnc12	n	n	n	n
O=c1cc(CSc2ccc(Cl)cc2)nc(-c2ccccn2)[nH]1	u	10µM	n	u
SMILES	TDP-43 yeast inh	aSyn yeast inh	FUS suppressor	Abeta rescue
O=C1c2ccccc2NC(c2c(Cl)cccc2Cl)N1Cc1ccccc1 (configuration not stated)	25µM	n	n	n
Cc1ccc(-c2nonc2NC(=O)c2ccco2)cc1C	20µM	x	n	n
CCN(Cc1ccccc1)c1ncnc2c1cnn2-c1ccc(F)cc1	25µM	x	n	n
O=C(CCN1CCN(CCO)CC1)Nc1ccc(F)c(F)c1	n	n	n	n
Cc1ccccc1OCCn1cc(C=O)c2ccccc21	u	n	n	n
OCCCn1c(C2CCCN2c2nc(-c3ccc(F)cc3)cs2)nc2cc(Cl)c(Cl)cc21 (configuration not stated)	n	n	35µM	n
Nc1cc2c(cc1Cl)-c1ccc(Cl)cc1C2	25µM	n	n	n
O=C(NCC1CCCO1)C1CCN(S(=O)(=O)c2ccc(Br)cc2)CC1 (configuration not stated)	n	n	n	u
CCOc1ccc(-c2nc(CSCC(=O)N3CCN(c4ccc(F)cc4)CC3)c(C)o2)cc1	n	x	n	n
CC(=O)Nc1cc(C(=O)OC(C(=O)c2ccccc2)c2ccccc2)ccc1C (configuration not stated)	n	n	x	n
